From PubChem BioAssay AID588358 (NMMLSC, 2011)
“And” between values parts separate entries of the source, which are not always exact repeats. Identical values can stand only once. The campaign covered roughly 310,000 compounds. About 1,500 (0.48%) were called active.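 The calls were made as follows: active = binding more than 3 SD below its plate's average and above zero; inconclusive = below that plate limit but binding exactly zero; inactive = the rest.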 For the sample, actives were picked, then their nearest neighbours and some compounds at random.

The compounds below were run against Desmoglein-3 (Homo sapiens) (UniProt P32926) (assay: inhibitors of pemphigus antibody binding to DSG3, primary screen, biochemical, bead-based, flow cytometry, scFv-GFP (AID 588358;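 also: hits lower antibody fragment binding to DSG3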)). Settings: DSG3-coupled beads, scFv-anti-DSG3-GFP binding, at 10 µM, hits give low values.
Desmoglein-3 (Homo sapiens), sequence (P32926 whole entry, looked up, the tested form may be a part): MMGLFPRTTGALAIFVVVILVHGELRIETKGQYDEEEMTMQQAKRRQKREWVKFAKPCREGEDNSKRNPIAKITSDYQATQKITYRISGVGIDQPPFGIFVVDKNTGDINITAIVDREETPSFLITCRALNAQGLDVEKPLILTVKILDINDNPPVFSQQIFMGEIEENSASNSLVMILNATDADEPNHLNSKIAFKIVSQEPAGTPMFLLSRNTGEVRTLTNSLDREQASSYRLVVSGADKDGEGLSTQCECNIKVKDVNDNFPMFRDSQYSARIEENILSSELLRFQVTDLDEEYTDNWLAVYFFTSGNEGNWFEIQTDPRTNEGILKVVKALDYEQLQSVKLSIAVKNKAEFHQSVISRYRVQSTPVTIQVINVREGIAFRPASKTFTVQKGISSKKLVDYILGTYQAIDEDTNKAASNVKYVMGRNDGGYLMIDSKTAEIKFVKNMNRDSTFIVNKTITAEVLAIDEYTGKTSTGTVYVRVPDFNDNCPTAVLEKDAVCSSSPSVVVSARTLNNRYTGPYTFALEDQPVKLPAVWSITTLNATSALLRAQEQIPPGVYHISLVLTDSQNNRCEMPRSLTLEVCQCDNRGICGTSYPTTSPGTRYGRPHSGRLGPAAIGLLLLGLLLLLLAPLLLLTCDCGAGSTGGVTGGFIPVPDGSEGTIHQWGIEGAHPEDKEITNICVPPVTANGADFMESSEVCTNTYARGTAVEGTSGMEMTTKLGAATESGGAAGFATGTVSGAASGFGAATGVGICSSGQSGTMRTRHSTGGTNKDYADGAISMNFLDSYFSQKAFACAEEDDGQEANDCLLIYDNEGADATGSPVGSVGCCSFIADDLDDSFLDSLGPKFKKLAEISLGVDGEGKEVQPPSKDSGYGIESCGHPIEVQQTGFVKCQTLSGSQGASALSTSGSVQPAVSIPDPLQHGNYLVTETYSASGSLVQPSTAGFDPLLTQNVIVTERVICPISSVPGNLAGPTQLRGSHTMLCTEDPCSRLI

Binding (percent of control), inactive:
CN(CC(=O)Nc1ccc(N2CCOCC2)cc1)CC(=O)Nc1ccccc1[N+](=O)[O-] 116%
CCOC(=O)c1cc(-c2sc(NC(=O)c3ccccc3)nc2C)n(CCO)n1 96.7%
COc1ccc(-c2cn3ccsc3n2)cc1 107%
C=CCn1c(C)cc(C2=NNC(=NCC)SC2)c1C 80.2%
COc1cccc(/C=N/Nc2ccc(Cl)nn2)c1 98.6%
O=C(CCc1ccc(O)cc1)NN=Cc1cc(Br)ccc1O 106%
COc1ccc(NC(=O)[C@H](NC(=O)[C@@H]2Cc3ccccc3CN2)c2ccccc2)cc1 103%
Cc1cccc(C(=O)NC2CCN(CC(=O)Nc3cccc(Cl)c3)CC2)c1 92.9%
CCOC(=O)C1CCN(C(=O)c2ccc3c(=O)n4nc(Nc5ccccc5CC)sc4nc3c2)CC1 104%
c1ccc(-c2cc(-c3ccccc3)[nH]n2)cc1 95%
CCOc1ccc(NC(=O)NNC(=O)c2ccc(Cl)cc2Cl)cc1 103%
Cc1cc(C)n(-c2ccc(C(=O)O)cc2[N+](=O)[O-])n1 102%
CCOC(=O)c1cc(-c2sc(NC(=O)c3ccccc3)nc2C)n(Cc2ccccc2)n1 101%
CCOC(=O)c1sc(NC(=O)c2sc(C)nc2C)nc1C 96.7%
COc1ccc(-c2nn(-c3ccccc3)cc2/C=C2/SC(=S)N(CCCC(=O)O)C2=O)c(C)c1 104%
CCSc1nnc(SCC(=O)NNC(=O)c2ccccc2F)s1 115%
Cc1cccc(C(=O)C(O)(c2ccccc2)C2CCCCC2=O)c1 (stereo unspecified) 106%
O=C(NCCOc1ccccc1)N1[C@H]2CC[C@@H]1C=C(c1ccc(F)cc1OCc1ccccc1)C2 107%
COc1cccc(OC)c1C(=O)Nc1sc2c(c1C(N)=O)CCCC2 109%
CCCCN1C[C@H](c2ccc(Br)cc2)[C@@H](CC(=O)Nc2ccc(Br)cc2)C1=O 102%
COCOCCn1cc(CN2CCS(=O)(=O)N(Cc3ccc(-c4cccc(N(C)C)c4)cc3)C(CC(C)C)C2=O)nn1 (stereo unspecified) 101%
CC1(C2CC2)NC(=O)N(CC(=O)N2CCN(c3ccccc3F)CC2)C1=O (stereo unspecified) 101%
O=C(OCc1cn([C@H]2C[C@H](c3ccccc3)N(C(=O)c3cccs3)C[C@@H]2O)nn1)c1ccccc1 106%
COc1ccc(N2C(=O)CC(N3CCC(C(N)=O)CC3)C2=O)cc1 (stereo unspecified) 97.6%
Cc1cc(C)n(-c2ccc3nncn3n2)n1 99%
COc1ccc(N2CCN(c3ccc([N+](=O)[O-])nc3)CC2)cc1 77.8%
CC(C)C1CCN(C(=O)C2CCC(=O)N(C3CCCCCC3)C2)CC1 (stereo unspecified) 101%
COc1cc2ccccc2cc1C(=O)Nc1ccc(NC(=O)c2cccs2)cc1 87.2%
O=C(NCC(=O)N1CCCC(C(F)(F)F)C1)c1ccccc1F (stereo unspecified) 98.7%
O=C(OCc1ccccc1)N1CCC2CC1c1cc(N3CCN(S(=O)(=O)c4cc(Cl)cc(Cl)c4)CC3)ccc12 (stereo unspecified) 100%
CO/N=C(\C(=O)N[C@@H]1C(=O)N2C(C(=O)O)=C(COC(C)=O)CS[C@H]12)c1csc(N)n1 (stereo in doubt) 100% and 106%
O=C(Nc1ccc(F)c(Cl)c1)C1CCN(S(=O)(=O)c2cccnc2)CC1 109%
COc1ccc(NC(=O)CSc2nnnn2-c2cccc(OC)c2)cc1 92.2%
COC(=O)c1sccc1NC(=O)c1cc(OC)c(OC)c(OC)c1 81.8%
COc1cc(-c2nnn(CC(=O)NCc3ccccc3)n2)cc(OC)c1OC 89.3%
Cc1ccc2[nH]c3c(=O)n(Cc4ccccn4)cnc3c2c1 108%
COc1ccc2c(c1)c1ncn(Cc3ccccn3)c(=O)c1n2C 112%
Cc1ccc(S(=O)(=O)N2C[C@@H](C)[C@]3(C2)[C@H](O)[C@H](OC(=O)NCc2ccccc2)C[C@H]2C(=O)N(c4ccccc4)C(=O)[C@H]23)cc1 111%

Binding (percent of control), active:
S=c1[nH]nc(-c2cc(-c3ccccc3)n[nH]2)n1/N=C/c1c2ccccc2cc2ccccc12 82.6%
C/C(=N\NC(=S)Nc1ccc(C)cc1)c1cc2ccccc2o1 83.6%
Cc1ccc(NC(=O)COc2coc(CN3CCc4ccccc4C3)cc2=O)cc1Cl 85.8%
Cc1ccc(-n2nc3cc(C)c(NC(=O)c4cccnc4)cc3n2)cc1 78.3%
Cc1ccc(O/C=C2\OC(=O)c3ccccc32)cc1 80.4%
CCCC(C(=O)N1CCOCC1)N1C(=O)C2C3C=CC(C3)C2C1=O (stereo unspecified) -12.4%
CN(CC(=O)Nc1ccccc1[N+](=O)[O-])Cc1ccc(Br)cc1 104%
COc1cc(/C=C/C(=O)N2CCc3ccccc3C2)cc(OC)c1OC 68.1%
